Experimental data from PubChem BioAssay AID1645857 (Buhrlage Lab, Dana-Farber Cancer Institute and Novartis …, 2021).
The whole screen tested about 47,000 compounds, of which about 1,400 (3%) were called active. Cut-off read from the data, not from the text of the source: active = inhibition above about 30%; inactive = the rest. Only a selection was taken, and actives are over-represented in it overall.

Each compound was assayed against Ubiquitin carboxyl-terminal hydrolase 28 (Homo sapiens) (UniProt Q96RU2) (assay: inhibitors of human USP28 deubiquitinase (AID 1645857)). Details: purified USP28, Ub-rhodamine cleavage fluorescence, 30 min; at 25 µM; hits give high values.
Chain of Ubiquitin carboxyl-terminal hydrolase 28 (Homo sapiens) (Q96RU2 whole entry, looked up): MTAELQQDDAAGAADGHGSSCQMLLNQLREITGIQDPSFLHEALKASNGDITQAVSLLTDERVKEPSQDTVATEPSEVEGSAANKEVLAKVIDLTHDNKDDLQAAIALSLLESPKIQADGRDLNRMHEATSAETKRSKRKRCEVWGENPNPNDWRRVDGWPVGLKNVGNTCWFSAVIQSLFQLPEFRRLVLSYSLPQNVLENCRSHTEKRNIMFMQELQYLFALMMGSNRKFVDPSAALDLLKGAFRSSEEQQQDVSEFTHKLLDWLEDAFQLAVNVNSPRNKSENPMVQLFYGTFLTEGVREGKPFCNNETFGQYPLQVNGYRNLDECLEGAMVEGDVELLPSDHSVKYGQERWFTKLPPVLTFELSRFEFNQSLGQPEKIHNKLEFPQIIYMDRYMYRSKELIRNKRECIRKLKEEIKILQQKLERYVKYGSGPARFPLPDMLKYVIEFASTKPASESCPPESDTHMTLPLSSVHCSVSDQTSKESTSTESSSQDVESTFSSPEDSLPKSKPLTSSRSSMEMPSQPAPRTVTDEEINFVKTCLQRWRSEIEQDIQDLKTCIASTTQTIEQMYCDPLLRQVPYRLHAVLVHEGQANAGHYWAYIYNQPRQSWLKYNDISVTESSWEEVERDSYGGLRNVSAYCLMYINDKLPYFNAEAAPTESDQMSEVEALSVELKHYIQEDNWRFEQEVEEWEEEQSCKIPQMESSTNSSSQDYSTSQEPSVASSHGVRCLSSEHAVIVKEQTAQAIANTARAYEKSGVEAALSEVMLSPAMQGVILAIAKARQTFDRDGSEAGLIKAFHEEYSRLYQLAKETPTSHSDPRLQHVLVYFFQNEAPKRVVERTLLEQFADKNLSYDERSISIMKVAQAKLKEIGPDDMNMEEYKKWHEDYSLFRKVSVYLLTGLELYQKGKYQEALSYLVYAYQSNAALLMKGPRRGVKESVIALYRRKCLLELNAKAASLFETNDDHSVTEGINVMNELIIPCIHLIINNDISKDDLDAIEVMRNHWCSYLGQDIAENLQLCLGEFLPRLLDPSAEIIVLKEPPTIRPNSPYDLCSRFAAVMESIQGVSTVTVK

Compound | inhibition
COc1cc(N2CC[C@@H]3[C@@H]2CCN3Cc2cccnc2)ncn1 | -13.3% (inactive)
O=C1CSC(c2ccc(F)cc2)c2c(-c3ccccc3)nn(-c3ccccc3)c2N1 (stereo not given) | 35.2% (active)
Cc1noc(C)c1CN1CCO[C@H]2C(Cn3cccn3)CC[C@@H]21 (stereo not given in full) | -2.14% (inactive)
O=C(CCCn1c(=O)[nH]c2cc(Cl)ccc2c1=O)N1CCC2(CC1)OCCO2 | 15% (inactive)
CC(C)(C)n1cc(C(=O)NCC(=O)Nc2ccc(Br)cc2)cn1 | 1.73% (inactive)
